Results from paper PMC12136788.
Whole data set: some 24,000 sequences, median “enrichment r” near 0.99, cut for the highest 2% near 3.7. The entries come from a sample that favours the highest values as a whole.

T1: UNK ZnF1-3 (human, UniProt Q9C0B0 31-174)
T1 sequence: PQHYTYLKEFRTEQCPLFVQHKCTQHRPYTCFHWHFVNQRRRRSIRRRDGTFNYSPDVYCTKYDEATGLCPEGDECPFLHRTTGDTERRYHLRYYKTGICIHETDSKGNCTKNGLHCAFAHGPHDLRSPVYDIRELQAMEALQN

B1: chr18:46858332:46858333:-_ENSG00000141627_ENST00000269445|hu_hu|FALSE|FALSE (ssRNA)
RNA: GGGAGUUCUACAGUCCGACGAUCCGACUGCUGAGGGAAAACAUGGGCCCCUGGAGGAGGUGGCUUUUCUUGUCUGAUAAAGUUAUAUAAUAAGGUCUUCACAAGUUUGCUGGUGUAUGGAAGACAUGGACCUCGCAUCAAAUACAACAGAGGAUUGAGCAUCA
B2: chr8:108054885:108054886:-_ENSMUSG00000013160_ENSMUST00000013304|mus_mus|FALSE|FALSE (ssRNA)
RNA: GGGAGUUCUACAGUCCGACGAUCUGAACGCUGGUGCAGUGUGCCUGUGAUUAGCAGGAUCACGUUGUCAAUCAUGUAGCUAUAAGUUAUGAAGUCCAGGAAGCUGGCGAGCGGCUCAUAAGCAUGGUUUCUCAUGUGGCGGAACAACAGAGGAUUGAGCAUCA
B3: chr1:35656432:35656433:-_ENSG00000116560_ENST00000357214|perfect_dup|motif|central (ssRNA)
RNA: GGGAGUUCUACAGUCCGACGAUCAGAUCUUCCGCGAUCAUCCACAAUUACAACAGCCCUUUCAAUAGGACCAAACUGGCGGAAGGCCUCUUCCAAAAGUUCGUUGGAAACAUAAGGAGAGAGAUUUCGAACAGACAGGGCUGCCAACAGAGGAUUGAGCAUCA
B4: 17381947_17386413_246_CDS_ENSMUSG00000041720_ENSMUST00000036161|mouse|control|control (ssRNA)
RNA: GGGAGUUCUACAGUCCGACGAUCGCAGAAGCUGAAGCUCUCUGCAACUGGGAGGUUACCUCUGCCUUUCCGAGCUGUGCUUUCUUCUACCCAAUACACUUUUGGAAGACCCCUGAGAAGUCGAAGAAGAUAAGGAACAACACACAACAGAGGAUUGAGCAUCA
B5: 235582851_235590549_671_CDS_ENSG00000116957_ENST00000366601|human|control|control (ssRNA)
RNA: GGGAGUUCUACAGUCCGACGAUCAUUAAGGACUUCCAGGUGUCUGAGCUGAUCAGCAAUGUGUAUCACUUCAUCCCAUGAUGACAACAGGUUUUUUGACAAAUCUACCUUUCUGAUAUUAGGACAUGCUUCAGCAACUCCUCCCAACAGAGGAUUGAGCAUCA
B6: chr16:94690093:94690094:+_ENSMUSG00000040785_ENSMUST00000117648|mus_hu|mus_mus_mus_hu_True|68_78 (ssRNA)
RNA: GGGAGUUCUACAGUCCGACGAUCGGGCUGGGAUGACGGACACACAGCCUCGAUUCCGGUAAAAAAAAAAAAUAGCCGAUACUAAUUAAAAAGUGUUAAUGAUUUUUGAAAAUCAGAUUACAUCUAUAAAAGAUGAAAAGCAAACAACAGAGGAUUGAGCAUCA
B7: chr16:94690093:94690094:+_ENSMUSG00000040785_ENSMUST00000117648|mus_hu|mus_mus_mus_hu_True|8_98 (ssRNA)
RNA: GGGAGUUCUACAGUCCGACGAUCGGGCUGGGAUGACAGCAGACAGCCCUCGAUUCCAGGGGGAAAAAGUCUUAGUCGAUACUAAUUAAAAAGUGUUAAUGAUUUUUGAAAAUCAGAUUACAUCUAUUUGAAUCAUAAAGCAAACAACAGAGGAUUGAGCAUCA
B8: chr16:94690093:94690094:+_ENSMUSG00000040785_ENSMUST00000117648|mus_hu|mus_mus_mus_hu_True|1_68 (ssRNA)
RNA: GGGAGUUCUACAGUCCGACGAUCGGGCUGGGAUGACGGACACACAGCCUCGAUUCCAGGGGGAAAAAAAAAUAGCCGAUACUAAUUAAAAAGUGUUAAUGAUUUUUGAAAAUCAGAUUACAUCUAUAAAAGAUGAAAGCACUUCAACAGAGGAUUGAGCAUCA
B9: chr5:74677807:74677808:-_ENSG00000113163_ENST00000380494|hu_mus|motif|central (ssRNA)
RNA: GGGAGUUCUACAGUCCGACGAUCACGGACACAUCGAUUGUUCAGAGGAGCACUAUCAUGAUCCACAGAAAAAUUACAAACGGUCCAAGUUUCAGGAUCAUUUUCAGUCAAGGCUGGGAUCUUUCGAAUAGCAGAAAGAUACAGCAACAGAGGAUUGAGCAUCA
B10: chr16:94690093:94690094:+_ENSMUSG00000040785_ENSMUST00000117648|mus_hu|mus_mus_mus_hu_True|18_98 (ssRNA)
RNA: GGGAGUUCUACAGUCCGACGAUCGGGCUGGGAUGACAGCAGACAGCCCUCGAUUCCAGGGGGAAAAAGUCUUAGUCGAUACUAAUUAAAAAGUGUUAAUGAUUUUUGAAAAUCAGAUGUAGAUUAAAAAAGAUGAAAAGCAAACAACAGAGGAUUGAGCAUCA
B11: chr16:94690093:94690094:+_ENSMUSG00000040785_ENSMUST00000117648|mus_hu|mus_mus_mus_hu_True|48_48 (ssRNA)
RNA: GGGAGUUCUACAGUCCGACGAUCGGGCUGGGAUGACGGACACACAGCCUCGAUUCCAGGGGGAAAAAGUCUUAGUCGAUACUAAUUUAAAAAGUAUAAUGAUUUUUGAAAAUCAGAUUACAUCUAUAAAAGAUGAAAAGCAAACAACAGAGGAUUGAGCAUCA
B12: chr17:6086338:6086339:+_ENSMUSG00000034345_ENSMUST00000039487|mus_mus|motif|central (ssRNA)
RNA: GGGAGUUCUACAGUCCGACGAUCUGACUGAAAUAUAAAAUCCAGUAGUGCUCCAAUACAGCUAGAGUGUCCAUAAAAAUCGGUCUUCUACUUAAUUCUUAGUAUCAGGUGUGUAAGUAACAAUCCACUGGAAAGUUUACAUUACAACAGAGGAUUGAGCAUCA
B13: chr16:94690093:94690094:+_ENSMUSG00000040785_ENSMUST00000117648|mus_hu|mus_mus_mus_hu_True|18_38 (ssRNA)
RNA: GGGAGUUCUACAGUCCGACGAUCGGGCUGGGAUGACGGACACACAGCCUCGAUUCCAGGGGGAAAAAGUCUUAGUCGAUACUAAUUAAAAAGUGUUUUUAUAAUUGGAAAAUCAGAUGUAGAUUAAAAAAGAUGAAAAGCAAACAACAGAGGAUUGAGCAUCA
B14: chr16:94690093:94690094:+_ENSMUSG00000040785_ENSMUST00000117648|mus_hu|mus_mus_mus_hu_True|18_78 (ssRNA)
RNA: GGGAGUUCUACAGUCCGACGAUCGGGCUGGGAUGACGGACACACAGCCUCGAUUCCGGUAAAAAAAAGUCUUAGUCGAUACUAAUUAAAAAGUGUUAAUGAUUUUUGAAAAUCAGAUGUAGAUUAAAAAAGAUGAAAAGCAAACAACAGAGGAUUGAGCAUCA

target: T1, UNK ZnF1-3; test: nsRBNS (natural sequence RNA bind-n-seq); RBNS binding buffer (assumed for nsRBNS): 25 mM Tris pH 7.5, 150 mM KCl, 3 mM MgCl2, 0.01% Triton X-100, 500 ug/ml BSA, 20 U/ml SUPERase-In, 4 C; UNK is unkempt and MSI1 is Musashi-1; names of the RNAs are library labels; protein concentration not given here; high values mean tight binding

In order of falling binding signal:
1. B6  5.49 enrichment R
2. B10  4.09 enrichment R
3. B13  3.69 enrichment R
4. B14  3.5 enrichment R
5. B1  2.32 enrichment R
6. B9  1.36 enrichment R
7. B3  1.13 enrichment R
8. B8  1.12 enrichment R
9. B7  0.999 enrichment R
10. B5  0.938 enrichment R
11. B2  0.896 enrichment R
12. B4  0.848 enrichment R
13. B11  0.836 enrichment R
14. B12  0.812 enrichment R
